A short description of experiment [1]: Nuclear factor erythroid 2-related factor 2/antioxidant responsive element (Nrf2/ARE) small molecule agonists: qHTS cell viability counter screen in human keratinocytes (AID 1919968; active means well fitted curve in the direction sought with a large enough effect in the repeat runs; an effect the other way counts as inactive or inconclusive; further: nearly all actives have a fitted effect of over 55% in size). The procedure, abridged: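 Viability counter-screen: KeratinoSens reporter cells, DMSO-delivered compounds, 23 h at 37 C, CellTiter-Fluor fluorescence.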
For orientation: qHTS replaces the single test concentration by a dilution series.

The nature of experiment [2]: Nuclear factor erythroid 2-related factor 2/antioxidant responsive element (Nrf2/ARE) small molecule agonists: luciferase reporter gene qHTS assay in human keratinocytes (AID 1919969). Further: nearly all actives have a fitted effect of over 35% in size. Further: potency means the concentration at half of the fitted maximal effect. On the technique in general: Reporter assays use an easily measured gene product as a stand-in for the process of interest.
The target in experiment [3] is Gonadotropin-releasing hormone receptor (Homo sapiens) (UniProt P30968). In words: Human gonadotropin-releasing hormone receptor (GnRHR) small molecule agonists, calcium flux assay in GnRHR-HEK293 cells (AID 1920063). Further: nearly all actives have a fitted effect of over 35% in size. An outline of the steps:
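Tox21-format agonist screen using human GnRHR-expressing HEK293 cells and a fluorescent calcium dye; kinetic 3-min fluorescence reading after compound addition, 15-point concentration series run in triplicate.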
In general terms: A change in cytosolic calcium serves as a functional read-out for many receptors and channels.

The target of experiment [4] is KiSS-1 receptor (Homo sapiens) (UniProt Q969F8). In words: Human kisspeptin (KISS1R) small molecule agonists, calcium flux assay in KISS1R-HEK293 cells (AID 1920064; active means well fitted curve in the direction sought with a large enough effect in the repeat runs; an effect the other way counts as inactive or inconclusive). The procedure, abridged: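 Intracellular calcium mobilization in KISS1R-HEK293 cells was recorded by fluorescence (Ex/Em 480/540) for 3 min following compound addition to cells pre-loaded 1 h with calcium dye.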

Experiment [5] in a line: G protein-coupled receptor (GPCR) small molecule agonists, calcium flux assay: HEK293 wild type cell line counter screen (AID 1920065). An outline of the steps: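 In this agonist-mode screen, ATP is the positive control and DMSO the vehicle. Cells grow 18 h before a 1 h dye incubation at 37 C; signal is taken at Ex/Em 480/540 over 3 min.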
Experiment [6] is described as follows: p53 small molecule agonists, cell-based qHTS assay with rat liver microsomes (AID 1963578). An outline of the steps:
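Rat liver microsome activation: microsomes 0.5 mg/mL, NADPH 0.5 mg/mL final; p53RE-bla cells, 16 h 37 C; LiveBLAzer readout, 2 h RT dark.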

A short description of experiment [7]: p53 small molecule agonists, cell-based qHTS assay with human liver microsomes: qHTS cell viability counter screen (AID 1963579). Further: nearly all actives have a fitted effect of over 45% in size. The procedure, abridged:
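Luminescent CellTiter-Glo read-out, 30 min at room temperature, gauged cytotoxicity in p53RE-bla cells exposed 16 h at 37 C to DMSO-dissolved compounds with metabolic activation by human liver microsomes and NADPH, each 0.5 mg/mL final.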

Experiment [8] is described as follows: p53 small molecule agonists, cell-based qHTS assay with rat liver microsomes: qHTS cell viability counter screen (AID 1963580). Further: nearly all actives have a fitted effect of over 45% in size. An outline of the steps:
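HCT-116 p53RE-bla, 4,000 cells/well, 5 h pre-incubation; cpd + rat liver microsomes 0.5 mg/mL + NADPH 0.5 mg/mL (final); 16 h, 37 C; CellTiter-Glo, 30 min RT; luminescence.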

A short description of experiment [9]: p53 small molecule agonists, cell-based qHTS assay: qHTS cell viability counter screen (AID 1963581). Further: nearly all actives have a fitted effect of over 45% in size. An outline of the steps:
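Compounds are pinned onto HCT-116 p53RE-bla cells and left 16 h at 37 C. Following the reporter FRET read, ATP is quantified by CellTiter-Glo luminescence after 30 min at room temperature.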

Experiment [10] in a line: p53 small molecule agonists, cell-based qHTS assay (AID 1963582; active means well fitted activation curve with a large enough effect in the signal ratio in the repeat runs, not every such curve was filed as active; the % refers to the signal ratio). An outline of the steps: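 Agonist activity was scored from beta-lactamase FRET fluorescence in p53RE-bla cells treated 16 h at 37 C with compounds in DMSO, substrate incubation being 2 h at room temperature.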
Experiment [11] addresses 5-hydroxytryptamine receptor 2A (Homo sapiens) (UniProt P28223). In words: 5-hydroxytryptamine receptor 2A (HTR2A) small molecule agonists, cell-based qHTS assay (AID 1963587). Further: nearly all actives have a fitted effect of over 30% in size. An outline of the steps:
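Kinetic calcium-flux fluorescence (2 min, 1 sec intervals) after compound addition in agonist mode. HTR2A-CHO cells were cultured 18 h, then dye-loaded 1 h at 37 C.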

Experiment [12] concerns the target Muscarinic acetylcholine receptor M1 (Homo sapiens) (UniProt P11229). Nature of the experiment: Cholinergic receptor muscarinic 1 (CHRM1) small molecule antagonists, cell-based qHTS assay (AID 1963588). Further: nearly all actives have a fitted effect of over 40% in size. An outline of the steps:
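CHRM1-CHO calcium-flux assay, antagonist mode. Cells were seeded 18 h, dye-loaded 1 h at 37 C and given compound for 5 min at RT, then acetylcholine was added at 50nM. FDSS fluorescence was read 3 min; 15 concentrations, three runs.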

Experiment [13] shares this target. Nature of the experiment: Cholinergic receptor muscarinic 1 (CHRM1) small molecule agonists, cell-based qHTS assay (AID 1963589). Further: nearly all actives have a fitted effect of over 35% in size. The procedure, abridged: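 Stable CHRM1-CHO cells (human receptor) were incubated 18 h, dye-loaded for 1 h at 37 C and exposed to test compounds for agonist activity, with calcium-dependent fluorescence followed kinetically.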
The nature of experiment [14]: cAMP Responsive Elements (CRE) small molecule agonists, cell-based qHTS assay (AID 1963590). An outline of the steps:
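FRET-based beta-lactamase readout (LiveBLAzer B/G, 2 h RT) quantified CRE activation in HEK 293T CRE-bla cells after 3 h treatment with DMSO-dissolved compounds.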

Experiment [15] in a line: cAMP Responsive Elements (CRE) small molecule antagonists, cell-based qHTS assay (AID 1963591; active means well fitted inhibition curve with a large enough effect in the signal ratio in the repeat runs, not every such curve was filed as active; the % refers to the signal ratio). An outline of the steps: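 qHTS in CRE-bla HEK 293T cells: compound in DMSO, then 0.25 uM NKH477 (final), 3 h at 37 °C/5% CO2; beta-lactamase FRET read-out after 2 h substrate incubation.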
The target in experiment [16] is Beta-2 adrenergic receptor (Homo sapiens) (UniProt P07550). In words: Adrenergic beta2 receptor (ADRB2) small molecule antagonists, cell-based qHTS assay (AID 1963592). Further: series mostly up to about 92 µM; nearly all actives have a fitted effect of over 50% in size. An outline of the steps: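 Cells (CHO, stable ADRB2 overexpression) incubated 18-20hr at 37C; compounds added from DMSO; agonist mix (1nM isoproterenol, 100uM IBMX, 25uM Ro-20-1724) added; 0.5hr RT; d2-cAMP and anti-cAMP-cryptate added; 1hr RT; 665/615 nm read.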

Experiment [17] concerns the target D(2) dopamine receptor (Homo sapiens) (UniProt P14416). Nature of the experiment: Dopamine D2 receptor (DRD2) small molecule agonists, cell-based qHTS assay (AID 1963594). Further: nearly all actives have a fitted effect of over 35% in size. The procedure, abridged:
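cAMP accumulation in DRD2-HEK293 cells measured by HTRF after 1 h detection; compounds added 10 min before NKH477 (200nM […]) forskolin-analogue stimulation, 30 min at room temperature, with Ro20-1724 present at 0.1 mM final.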

Experiment [18] shares this target. In words: Dopamine D2 receptor (DRD2) small molecule antagonists, cell-based qHTS assay (AID 1963595; active means well fitted inhibition curve with a large enough effect in the signal ratio in the repeat runs, with a control signal flat; the % refers to the signal ratio). An outline of the steps: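 HEK293 cells stably expressing DRD2, preincubated with 0.1 mM Ro20-1724 and compounds 10 min, were stimulated with 200 nM NKH477 plus 12 nM quinpirole for 30 min at room temperature; cAMP measured by HTRF (665/620 nm).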
Experiment [19] addresses 5-hydroxytryptamine receptor 2A (Homo sapiens) (UniProt P28223). In words: 5-hydroxytryptamine receptor 2A (HTR2A) small molecule antagonists, cell-based qHTS assay (AID 1963586). Further: nearly all actives have a fitted effect of over 45% in size. Further: potency means the concentration at half of the fitted maximal effect. An outline of the steps: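 Antagonist-mode intracellular calcium assay: DOI (4 nM) added after 5 min compound pre-incubation at room temperature to dye-loaded HTR2A-CHO cells. Fluorescence followed for 3 min, sampled every second.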

The target of experiment [20] is Beta-2 adrenergic receptor (Homo sapiens) (UniProt P07550). Nature of the experiment: Adrenergic beta2 receptor (ADRB2) small molecule agonists, cell-based qHTS assay (AID 1963593).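 Further: CHO cells stably overexpressing human ADRB2.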 The procedure, abridged:
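CHO cells stably over-expressing ADRB2 were plated overnight at 37C, then dosed with compounds plus a stimulation mix containing 100uM IBMX and 25uM Ro-20-1724 for 0.5hr at room temperature. cAMP was measured by HTRF competition, 1hr.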

A number with no mark means an inactive call. Records with an inconclusive call do not appear. Activity calls are given as the source filed them. Unless noted, the call rests on the fitted dose curve.

Sequence of Gonadotropin-releasing hormone receptor (Homo sapiens) (P30968 whole entry, looked up): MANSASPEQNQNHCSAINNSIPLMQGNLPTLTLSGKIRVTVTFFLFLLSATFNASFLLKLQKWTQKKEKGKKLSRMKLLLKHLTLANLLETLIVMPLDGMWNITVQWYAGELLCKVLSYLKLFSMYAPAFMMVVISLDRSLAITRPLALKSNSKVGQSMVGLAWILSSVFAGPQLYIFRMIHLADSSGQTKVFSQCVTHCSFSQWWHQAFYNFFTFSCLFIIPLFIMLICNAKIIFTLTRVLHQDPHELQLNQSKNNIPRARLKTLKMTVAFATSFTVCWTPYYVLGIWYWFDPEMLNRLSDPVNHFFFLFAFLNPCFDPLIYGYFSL
Sequence of Beta-2 adrenergic receptor (Homo sapiens) (P07550 whole entry, looked up): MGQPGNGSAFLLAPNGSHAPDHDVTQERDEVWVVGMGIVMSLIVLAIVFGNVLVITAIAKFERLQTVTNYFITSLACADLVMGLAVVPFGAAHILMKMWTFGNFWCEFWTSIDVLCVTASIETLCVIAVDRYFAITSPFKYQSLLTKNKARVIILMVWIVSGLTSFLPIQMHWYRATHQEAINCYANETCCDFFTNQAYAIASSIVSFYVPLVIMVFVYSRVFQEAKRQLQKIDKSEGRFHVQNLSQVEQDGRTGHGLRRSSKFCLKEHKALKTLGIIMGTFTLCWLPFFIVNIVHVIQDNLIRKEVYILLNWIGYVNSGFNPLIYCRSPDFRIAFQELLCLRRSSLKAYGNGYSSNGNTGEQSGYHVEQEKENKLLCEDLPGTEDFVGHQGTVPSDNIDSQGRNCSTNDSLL
Sequence of 5-hydroxytryptamine receptor 2A (Homo sapiens) (P28223 whole entry, looked up): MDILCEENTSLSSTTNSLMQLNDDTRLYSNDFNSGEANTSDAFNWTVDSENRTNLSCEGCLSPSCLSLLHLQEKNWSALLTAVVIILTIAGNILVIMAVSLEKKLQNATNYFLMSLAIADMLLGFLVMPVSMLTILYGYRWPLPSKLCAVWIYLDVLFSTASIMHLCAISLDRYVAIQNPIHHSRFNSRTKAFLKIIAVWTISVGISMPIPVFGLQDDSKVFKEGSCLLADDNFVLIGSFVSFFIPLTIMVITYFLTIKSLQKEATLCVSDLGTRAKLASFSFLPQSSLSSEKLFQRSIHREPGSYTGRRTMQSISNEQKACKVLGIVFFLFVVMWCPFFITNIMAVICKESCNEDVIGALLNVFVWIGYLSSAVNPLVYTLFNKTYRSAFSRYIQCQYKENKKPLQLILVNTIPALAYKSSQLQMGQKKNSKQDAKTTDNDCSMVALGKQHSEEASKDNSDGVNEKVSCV
Sequence of D(2) dopamine receptor (Homo sapiens) (P14416 whole entry, looked up): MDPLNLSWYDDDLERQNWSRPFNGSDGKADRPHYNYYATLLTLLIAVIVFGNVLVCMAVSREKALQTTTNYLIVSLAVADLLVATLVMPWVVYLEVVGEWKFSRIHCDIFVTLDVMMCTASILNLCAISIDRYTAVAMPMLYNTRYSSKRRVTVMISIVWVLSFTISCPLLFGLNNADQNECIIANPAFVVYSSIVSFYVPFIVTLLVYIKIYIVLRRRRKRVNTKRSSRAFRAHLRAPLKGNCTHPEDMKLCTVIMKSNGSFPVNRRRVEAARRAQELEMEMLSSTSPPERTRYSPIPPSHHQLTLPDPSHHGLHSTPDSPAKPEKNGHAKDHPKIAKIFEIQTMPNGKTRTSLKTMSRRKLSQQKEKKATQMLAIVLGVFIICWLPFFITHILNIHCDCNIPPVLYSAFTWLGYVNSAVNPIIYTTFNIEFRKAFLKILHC
Sequence of Muscarinic acetylcholine receptor M1 (Homo sapiens) (P11229 whole entry, looked up): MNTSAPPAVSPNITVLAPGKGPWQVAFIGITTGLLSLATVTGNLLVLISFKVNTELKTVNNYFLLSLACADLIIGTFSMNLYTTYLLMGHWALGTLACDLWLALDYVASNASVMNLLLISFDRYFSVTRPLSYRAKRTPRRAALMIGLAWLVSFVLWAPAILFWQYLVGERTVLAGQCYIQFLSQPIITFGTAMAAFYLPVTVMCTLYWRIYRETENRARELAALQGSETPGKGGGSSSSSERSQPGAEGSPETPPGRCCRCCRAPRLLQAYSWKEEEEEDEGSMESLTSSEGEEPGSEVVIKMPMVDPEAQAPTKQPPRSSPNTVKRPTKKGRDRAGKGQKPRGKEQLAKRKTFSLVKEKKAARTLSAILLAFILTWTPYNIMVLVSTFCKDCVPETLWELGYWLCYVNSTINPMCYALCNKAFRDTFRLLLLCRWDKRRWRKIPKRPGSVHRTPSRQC
Sequence of KiSS-1 receptor (Homo sapiens) (Q969F8 whole entry, looked up): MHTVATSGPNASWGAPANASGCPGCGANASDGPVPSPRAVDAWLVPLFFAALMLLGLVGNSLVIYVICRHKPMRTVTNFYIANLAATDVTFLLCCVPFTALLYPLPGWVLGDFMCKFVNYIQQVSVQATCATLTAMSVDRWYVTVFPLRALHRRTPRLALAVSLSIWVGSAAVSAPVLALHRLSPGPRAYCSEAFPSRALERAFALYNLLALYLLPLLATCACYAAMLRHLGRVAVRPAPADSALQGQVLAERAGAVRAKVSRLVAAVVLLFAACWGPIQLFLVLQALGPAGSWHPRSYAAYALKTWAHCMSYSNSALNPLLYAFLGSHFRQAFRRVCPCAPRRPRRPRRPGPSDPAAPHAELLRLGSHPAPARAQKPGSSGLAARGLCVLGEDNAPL

On to `CC(C)N(C)C`, for which the Potency entry in experiment [1], in experiment [2], in experiment [3], in experiment [4], in [5] and in experiment [6] was “inactive” throughout. Besides, the Potency entry in experiment [7], in experiment [8], in experiment [9], in experiment [10], in [11] and in experiment [12] was “inactive” each time. Also, the Potency result in [13], in experiment [14], in [15], in [16], in experiment [17] and in experiment [18] was “inactive” throughout.

Consider `CC(=O)Oc1ccc2c(c1)CC[C@@H]1[C@@H]2CC[C@]2(C)[C@@H](O)CC[C@@H]12`, for which the Potency entry in [1], in experiment [2], in experiment [3], in [4], in experiment [5] and in experiment [6] was “inactive” each time. Also, the Potency result in experiment [7], in experiment [8], in experiment [9], in experiment [10], in experiment [19] and in experiment [11] was “inactive” in each case. The Potency result in experiment [12], in [13], in experiment [14], in experiment [15], in experiment [16] and in experiment [17] was “inactive” throughout.

Turning to `O=C(O)C1(C(=O)Nc2ccc(Cl)cc2Cl)CC1`, the Potency entry in [1], in [2], in [3], in [4], in experiment [5] and in experiment [6] was “inactive” in each case. Besides, the Potency entry in [7], in experiment [8], in [9], in [11], in [12] and in [13] was “inactive” throughout. Moreover, the Potency entry in experiment [16] and in experiment [17] was “inactive” throughout. Besides, the Potency in [19] is 33.4 µM (active).

Regarding `CO/N=C(/C(=O)N[C@@H]1C(=O)N2C(C(=O)OCOC(=O)C(C)(C)C)=C(C)CS[C@H]12)c1csc(N)n1`, the Potency result in experiment [1], in experiment [2], in [3], in [4], in experiment [5] and in [6] was “inactive” each time. The Potency entry in experiment [7], in experiment [8], in experiment [9], in experiment [19], in experiment [11] and in experiment [12] was “inactive” in each case. Further, the Potency result in [13] and in [16] was “inactive” in each case.

For `CC(C)C(C)(C)C(C)(C)C(C)(C)S`, the Potency result in experiment [1], in experiment [2], in [3], in [4], in experiment [5] and in experiment [6] was “inactive” throughout. For the same molecule, the Potency result in experiment [7], in [8], in experiment [9], in experiment [10], in experiment [11] and in experiment [13] was “inactive” throughout. Further, the Potency result in experiment [14] is “inactive”.

For the molecule `C[C@H]1C[C@H]2[C@@H]3CCC4=CC(=O)C=C[C@]4(C)[C@@]3(Cl)[C@@H](O)C[C@]2(C)[C@@]1(O)C(=O)CO`, the Potency entry in experiment [1], in [2], in experiment [3], in experiment [4], in [5] and in [6] was “inactive” throughout. Moreover, the Potency entry in [7], in experiment [8], in experiment [9], in experiment [10], in [16] and in experiment [17] was “inactive” in each case. The Potency entry in experiment [18] is “inactive”.

Regarding `C=C(C)C(=O)OCCOC1CC2CC1C1C=CCC21` (stereo not drawn), the Potency result in experiment [1], in [2], in experiment [3], in experiment [4], in [5] and in experiment [6] was “inactive” throughout. Further, the Potency result in [7], in experiment [8], in [9], in [10], in experiment [11] and in experiment [12] was “inactive” each time. The Potency result in [13], in experiment [14], in [16], in experiment [20], in experiment [17] and in experiment [18] was “inactive” in each case.

For `O=[N+]([O-])c1cc[n+]([O-])cc1`, the Potency result in experiment [1], in experiment [3], in experiment [4], in [5], in experiment [6] and in experiment [7] was “inactive” each time. Also, the Potency result in experiment [8], in experiment [9], in experiment [10], in experiment [19], in experiment [11] and in [12] was “inactive” throughout. In addition, the Potency result in experiment [14], in experiment [15], in experiment [16], in experiment [20], in [17] and in [18] was “inactive” in each case. The Potency in [2] was 61.1 µM (active).

Values taken from PubChem BioAssay (Tox21).
